The values that follow come from PubChem BioAssay.

Values without a mark were called inactive. Activity calls are given as the source filed them. Rule as the data show it, unless noted: active = inhibition above about 30%; inactive = the rest.

Broadly, the inhibition is the change of the read-out against control, counted positive when it falls.

Assay [1] concerns the target Nuclear receptor coactivator 3 (Homo sapiens) (UniProt Q9Y6Q9). The experiment in a line: NCOA3 GAL4-fusion reporter inhibition – cell-based, luminescence, quadruplicate, confirmation (AID 588792;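 active = mean inhibition over 43.08%, the solvent-only control mean plus 3 SD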;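 also: 0% = DMSO treated cells and 100% = gossypol at 36 µM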). Conditions: HEK293 GAL4-SRC3 luciferase reporter, at 3.6 µM, hits give high values.
The test system of assay [2] is transactivating tegument protein VP16 (Human herpesvirus 1), Gal4-VP16 luciferase reporter. As to the kind of experiment: repression of VP16-driven luciferase reporter – cell-based, luminescence, high throughput, counter-screen for SRC3 inhibitor project (AID 588794). Conditions: mammalian cells, at 3.6 µM, hits give high values. Background: Reporter assays use an easily measured gene product as a stand-in for the process of interest.

In assay [3] the target is Nuclear receptor subfamily 5 group A member 2 (Homo sapiens) (UniProt O00482). The experiment in a line: NR5A2 activity suppression in reporter cells – cell-based, luminescence, confirmation (AID 651613; in the data active = inhibition above about 42%;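 also: HEK293T cells co-transfected with LRH-1 and StAR promoter luciferase reporter; 0% = vehicle wells and 100% = parental cells lacking receptor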). Conditions: cell-based LRH-1 luciferase reporter, inverse agonism; at 3.6 µM; hits give high values.
Assay [4] deals with Steroidogenic factor 1 (Homo sapiens) (UniProt Q13285). As to the kind of experiment: inverse agonism at SF1 nuclear receptor – cell-based, luminescence, high throughput, counter-screen for LRH-1 inverse agonist project (AID 651614; in the data active = inhibition above about 44%;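 also: cells cotransfected with StAR promoter reporter and SF1 expression vector; 0% = vehicle on cells with receptor and 100% = vehicle on cells lacking receptor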). The conditions noted are these: cell-based SF1 luciferase reporter, at 3.6 µM, hits give high values.
Assay [5] deals with transactivating tegument protein VP16 (Human herpesvirus 1). As to the kind of experiment: compounds suppressing VP16-driven luciferase signal – cell-based, luminescence, single concentration, counter-screen for SRC2 inhibitor project (AID 652007; in the data active = inhibition above about 36%). The conditions noted are these: cell-based VP16 transactivation luciferase reporter, at 8.9 µM, hits give high values. For orientation: The purpose of a counterscreen is to sort out artefacts and off-target activity.

In assay [6] the target is Nuclear receptor coactivator 2 (Homo sapiens) (UniProt Q15596). As to the kind of experiment: inhibition of GAL4-SRC2 driven luciferase expression – cell-based, luminescence, HEK293, triplicate, confirmation (AID 652008;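 active = mean inhibition above 46.5%, the solvent-only control mean plus 3 SD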;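 also: 0% = DMSO-treated cells and 100% = Gossypol at 36 µM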). The conditions noted are these: HEK293 GAL4-SRC2 luciferase reporter, at 8.9 µM, hits give high values.
Assay [7] in a line: StAR promoter reporter inhibitors, counter-screen for LRH-1 inverse agonist project, cell-based, luminescence, high throughput (AID 651611; in the data active = inhibition above about 28%). Conditions: StAR promoter luciferase reporter counterscreen, at 3.6 µM, hits give high values.
A short description of assay [8]: compounds suppressing VP16-driven luciferase signal – cell-based, luminescence, high throughput, counter-screen for LRH-1 inverse agonist project (AID 651615; in the data active = inhibition above about 33%). The conditions noted are these: Gal4-VP16 luciferase reporter cells, at 3.6 µM, hits give high values.

Sequence of Nuclear receptor coactivator 3 (Homo sapiens) (Q9Y6Q9 whole entry, looked up, the tested form may be a part): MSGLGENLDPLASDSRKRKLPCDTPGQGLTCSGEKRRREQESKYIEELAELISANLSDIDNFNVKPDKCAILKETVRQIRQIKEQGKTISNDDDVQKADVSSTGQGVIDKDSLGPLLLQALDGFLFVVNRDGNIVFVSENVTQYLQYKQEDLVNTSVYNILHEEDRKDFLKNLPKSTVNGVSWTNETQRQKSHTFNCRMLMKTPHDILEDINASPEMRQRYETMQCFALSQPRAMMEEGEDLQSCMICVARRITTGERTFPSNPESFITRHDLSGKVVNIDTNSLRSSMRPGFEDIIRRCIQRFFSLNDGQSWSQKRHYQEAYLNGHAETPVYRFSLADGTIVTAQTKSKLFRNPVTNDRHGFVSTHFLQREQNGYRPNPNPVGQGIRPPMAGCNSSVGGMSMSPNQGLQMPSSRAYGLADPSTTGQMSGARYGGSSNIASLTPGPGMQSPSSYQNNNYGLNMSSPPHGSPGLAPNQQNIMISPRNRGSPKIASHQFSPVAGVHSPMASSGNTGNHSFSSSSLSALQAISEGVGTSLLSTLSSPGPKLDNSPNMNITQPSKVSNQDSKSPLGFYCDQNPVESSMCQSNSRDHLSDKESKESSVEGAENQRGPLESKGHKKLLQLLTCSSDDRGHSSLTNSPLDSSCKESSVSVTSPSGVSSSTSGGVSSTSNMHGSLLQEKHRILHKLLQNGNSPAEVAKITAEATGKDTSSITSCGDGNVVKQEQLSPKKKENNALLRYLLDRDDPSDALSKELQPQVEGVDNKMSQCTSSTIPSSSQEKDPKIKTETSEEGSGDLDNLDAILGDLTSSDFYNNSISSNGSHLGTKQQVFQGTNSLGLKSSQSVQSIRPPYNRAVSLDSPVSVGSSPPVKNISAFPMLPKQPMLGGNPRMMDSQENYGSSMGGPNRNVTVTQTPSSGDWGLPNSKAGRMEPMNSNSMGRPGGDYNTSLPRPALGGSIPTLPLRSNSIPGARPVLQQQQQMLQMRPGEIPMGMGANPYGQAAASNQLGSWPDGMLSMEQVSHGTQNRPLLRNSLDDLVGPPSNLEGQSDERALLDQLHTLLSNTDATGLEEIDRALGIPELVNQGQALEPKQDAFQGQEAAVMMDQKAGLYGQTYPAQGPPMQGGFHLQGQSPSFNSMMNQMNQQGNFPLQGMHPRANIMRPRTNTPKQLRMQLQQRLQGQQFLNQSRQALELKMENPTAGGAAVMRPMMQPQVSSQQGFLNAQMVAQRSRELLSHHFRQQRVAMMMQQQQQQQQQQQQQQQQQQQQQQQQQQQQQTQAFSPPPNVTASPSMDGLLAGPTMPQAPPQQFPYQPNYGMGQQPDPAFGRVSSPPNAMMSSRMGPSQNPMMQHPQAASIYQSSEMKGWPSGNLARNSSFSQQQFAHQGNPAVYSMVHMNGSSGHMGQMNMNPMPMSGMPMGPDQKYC
Sequence of Nuclear receptor coactivator 2 (Homo sapiens) (Q15596 whole entry, looked up, the tested form may be a part): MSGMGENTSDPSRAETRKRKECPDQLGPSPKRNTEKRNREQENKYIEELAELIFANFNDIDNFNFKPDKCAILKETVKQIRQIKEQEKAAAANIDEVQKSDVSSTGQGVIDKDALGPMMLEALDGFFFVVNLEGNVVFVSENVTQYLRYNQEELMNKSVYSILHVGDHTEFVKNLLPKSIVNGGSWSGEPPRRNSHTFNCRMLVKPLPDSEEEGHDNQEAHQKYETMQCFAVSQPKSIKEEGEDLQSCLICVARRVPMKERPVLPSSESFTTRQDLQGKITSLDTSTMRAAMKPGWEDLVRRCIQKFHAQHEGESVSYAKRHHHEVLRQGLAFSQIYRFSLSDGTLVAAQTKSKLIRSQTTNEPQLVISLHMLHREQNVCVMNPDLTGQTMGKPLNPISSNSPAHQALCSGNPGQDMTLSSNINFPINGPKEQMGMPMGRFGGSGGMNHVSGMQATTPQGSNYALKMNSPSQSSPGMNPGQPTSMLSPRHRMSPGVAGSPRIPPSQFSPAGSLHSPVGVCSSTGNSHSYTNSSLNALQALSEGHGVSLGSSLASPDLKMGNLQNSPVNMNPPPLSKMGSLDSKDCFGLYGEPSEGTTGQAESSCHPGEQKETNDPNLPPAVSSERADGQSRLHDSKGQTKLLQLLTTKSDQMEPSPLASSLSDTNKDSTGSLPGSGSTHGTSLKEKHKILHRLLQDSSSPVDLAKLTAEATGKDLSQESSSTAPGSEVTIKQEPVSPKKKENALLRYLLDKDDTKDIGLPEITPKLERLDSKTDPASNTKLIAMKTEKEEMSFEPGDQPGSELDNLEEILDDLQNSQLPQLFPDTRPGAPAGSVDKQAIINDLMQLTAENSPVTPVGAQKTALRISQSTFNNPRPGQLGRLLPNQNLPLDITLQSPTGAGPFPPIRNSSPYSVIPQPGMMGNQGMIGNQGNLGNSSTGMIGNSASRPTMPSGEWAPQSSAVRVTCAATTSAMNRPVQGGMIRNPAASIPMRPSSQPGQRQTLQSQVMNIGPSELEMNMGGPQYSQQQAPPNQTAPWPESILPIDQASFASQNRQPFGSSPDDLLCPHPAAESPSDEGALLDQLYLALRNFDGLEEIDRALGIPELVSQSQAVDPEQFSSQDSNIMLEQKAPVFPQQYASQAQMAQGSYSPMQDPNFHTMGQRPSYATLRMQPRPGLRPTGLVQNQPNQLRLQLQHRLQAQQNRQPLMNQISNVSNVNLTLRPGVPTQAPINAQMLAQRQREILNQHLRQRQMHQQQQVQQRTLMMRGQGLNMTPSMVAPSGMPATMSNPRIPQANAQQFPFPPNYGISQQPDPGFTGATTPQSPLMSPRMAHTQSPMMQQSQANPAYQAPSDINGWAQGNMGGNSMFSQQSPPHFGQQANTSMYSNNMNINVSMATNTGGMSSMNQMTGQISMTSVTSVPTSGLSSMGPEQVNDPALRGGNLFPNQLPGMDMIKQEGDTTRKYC
Sequence of Nuclear receptor subfamily 5 group A member 2 (Homo sapiens) (O00482 whole entry, looked up): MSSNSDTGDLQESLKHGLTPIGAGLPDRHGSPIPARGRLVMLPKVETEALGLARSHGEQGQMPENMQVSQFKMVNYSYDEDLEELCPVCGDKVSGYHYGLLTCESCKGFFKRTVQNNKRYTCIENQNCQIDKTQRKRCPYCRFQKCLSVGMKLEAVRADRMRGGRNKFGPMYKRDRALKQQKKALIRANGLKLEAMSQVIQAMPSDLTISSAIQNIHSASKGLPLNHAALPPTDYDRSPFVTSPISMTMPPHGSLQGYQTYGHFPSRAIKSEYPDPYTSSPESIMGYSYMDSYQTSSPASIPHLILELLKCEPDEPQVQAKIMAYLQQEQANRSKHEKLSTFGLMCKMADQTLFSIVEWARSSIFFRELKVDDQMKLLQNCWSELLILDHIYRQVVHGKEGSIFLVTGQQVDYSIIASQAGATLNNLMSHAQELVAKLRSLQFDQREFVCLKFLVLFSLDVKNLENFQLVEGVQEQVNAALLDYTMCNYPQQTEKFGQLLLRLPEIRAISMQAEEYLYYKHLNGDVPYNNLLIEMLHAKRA
Sequence of Steroidogenic factor 1 (Homo sapiens) (Q13285 whole entry, looked up): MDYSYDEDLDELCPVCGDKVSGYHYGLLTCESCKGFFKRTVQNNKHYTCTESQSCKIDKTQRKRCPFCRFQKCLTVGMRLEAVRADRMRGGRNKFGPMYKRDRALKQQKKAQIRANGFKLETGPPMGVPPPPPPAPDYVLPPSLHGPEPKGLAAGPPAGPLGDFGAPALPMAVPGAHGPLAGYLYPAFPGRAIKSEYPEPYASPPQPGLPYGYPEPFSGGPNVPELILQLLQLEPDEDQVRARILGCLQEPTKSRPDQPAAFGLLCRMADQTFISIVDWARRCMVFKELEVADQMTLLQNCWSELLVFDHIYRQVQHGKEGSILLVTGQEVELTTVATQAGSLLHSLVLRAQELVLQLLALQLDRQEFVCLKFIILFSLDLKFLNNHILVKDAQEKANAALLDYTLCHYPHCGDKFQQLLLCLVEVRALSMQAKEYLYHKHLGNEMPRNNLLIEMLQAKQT

Regarding `CCCCCCC[N+](CC)(CC)CCCCc1ccc(Cl)cc1`, the inhibition in assay [1] is 22.1%; in assay [2] it was 28.2%; in assay [3] it was 79% (active); in assay [4], 66.2% (active).

Consider `Cc1ccc(NC(=O)c2ccccc2NS(=O)(=O)c2ccc(F)cc2)cc1S(=O)(=O)N1CCCCC1`, for which the inhibition is 12.2% in assay [1], 24% in assay [2], 10.3% in assay [5] and 27.6% in assay [6].

As to `Cc1ccccc1C(=O)N/N=C/c1ccc([N+](=O)[O-])s1`, the inhibition in assay [1] was 6.45%; in assay [2] it was 8.35%; in assay [7], 46.1% (active); in assay [3] it was 73.2% (active); in assay [4], 65% (active); in assay [8], 24.8%. The inhibition in assay [5] was 64.2% (active); in assay [6] it was 63.1% (active).

Take `Cc1ccc(-n2nc3c(=O)n(C(C)C(=O)NCCC4=CCCCC4)nc(C)c3c2C)cc1` (stereo unspecified): the inhibition is 22.9% in assay [1], 47.1% (active) in assay [2], 3.1% in assay [5] and 29.1% in assay [6].

Regarding `COc1ccc(N(C(=O)CCl)C(C(=O)NCCc2ccccc2)c2cccs2)cc1Cl` (stereo unspecified), the inhibition was 46.4% (active) in assay [1], 41.7% (active) in assay [2], 29.9% in assay [5] and 64.9% (active) in assay [6].

With `Cc1ccc(/C=C2\SC(=S)N(CCCC(=O)Nc3ccc(O)cc3)C2=O)cc1`, the inhibition in assay [1] was 18.4%; in assay [2], 10.3%; in assay [5] it was 36.9% (active); in assay [6] it was 69.4% (active).

In the case of `COC(=O)c1c(C)n(-c2ccc(OC)cc2)c2ccc(O)cc12`, the inhibition is 41.4% in assay [1], 24.1% in assay [2], -4.83% in assay [5] and 28.1% in assay [6].

As to `COc1ccc(C(=O)C(CCC(CNC(C)(C)C)C(=O)c2ccc(OC)cc2)CNC(C)(C)C)cc1` (stereo unspecified), the inhibition in assay [1] was -9.42%; in assay [2], 4.54%; in assay [5] it was 10.4%; in assay [6], 20.1%.
